In the supplement of paper PMC10981050:
Several values for one entry are separate records, joined by “and”; a condition that tells them apart may be missing. Equal entries are not always repeated. Structures can show the parent of a compound that is named as a salt.

Experiments:
Assay in all cases: cell viability relative to vehicle control; higher = less cytotoxic
Conditions in all cases: 10 µM
K562 = test system: K562
How it was run: (§1)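 Each screen used CRISPR-edited mutant and wild-type clones from four leukaemia lines. Compounds were acoustically dispensed at a single 10 µM dose, and CellTiter-Glo luminescence was read after 48 h with the supernatant first removed. Viability was analysed in Genedata Screener and given as percent of the on-plate vehicle control.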

MARIMO = test system: MARIMO
How it was run: as §1

MOLM14 = test system: MOLM14
How it was run: as §1

OCI-AML2 = test system: OCI-AML2
How it was run: as §1

SMILES | cell viability (K562; SRSF2 genotype: SRSF2 P95H/wt) | cell viability (K562; SRSF2 genotype: SRSF2 wt/wt) [%] | cell viability (MARIMO; SRSF2 genotype: SRSF2 P95H/wt) [%] | cell viability (MARIMO; SRSF2 genotype: SRSF2 wt/wt) [%] | cell viability (MOLM14; SRSF2 genotype: SRSF2 P95H/wt) [%] | cell viability (MOLM14; SRSF2 genotype: SRSF2 wt/wt) [%] | cell viability (OCI-AML2; SRSF2 genotype: P95H/wt) [%] | cell viability (OCI-AML2; SRSF2 genotype: wt/wt) [%]
CCOC(=O)C1=C[C@@H](OC(CC)CC)[C@H](NC(C)=O)[C@@H](N)C1 [Oseltamivir Phosphate] | 103% and 105% | 104 | 102 | 106 | 110 | 109 | 110 | 104
OC1CCC(Oc2cccc3cnc(Nc4ccc5nc[nH]c5c4)nc23)CC1 (centres undefined) | 40.6% and 46.8% | 32.7 | 11.5 | 4.14 | 1.38 | 0.57 | 1.67 | 16.3
CC(=O)O/N=C1/C(c2c(O)[nH]c3cc(Br)ccc23)=Nc2ccccc21 [BIO-acetoxime] | 32.5% and 23.4% | 25.4 | 82.2 | 88.4 | 33.1 | 24.4 | 73.2 | 76.2
CCS(=O)(=O)N1CCC([C@@H](C)n2c(C)c(C(=O)NCc3c(OC)cc(C)[nH]c3=O)c3ccccc32)CC1 | 100% and 98.2% | 95.7 | 99.8 | 111 | 100 | 99 | 107 | 109
CC1=CCC[C@H](C)C(=O)C[C@@H](C(C)C)C(=O)C1 [Curdione] | 93.2% and 88.9% | 83.8 | 93.8 | 90.8 | 91.2 | 87.5 | 91 | 87.2
C=CCc1ccc(O)c(-c2cc(CC=C)ccc2O)c1 [Magnolol] | 85.6% and 95.6% | 96.6 | 99.5 | 112 | 93.9 | 103 | 86.2 | 106
CCn1c(C(=O)N(C2CC2)C2CC2)cc2c3c(ncn3C)c(Nc3cc(C)n(C)n3)nc21 | 103% | 108 | 108 | 102 | 41.6 | 38.5 | 43 | 57.1
COC(=O)c1ccc2c(C(=Nc3ccc(N(C)C(=O)CN4CCN(C)CC4)cc3)c3ccccc3)c(O)[nH]c2c1 [Nintedanib (BIBF 1120)] | 1.02% and 0.94% | 2.25 | 39 | 34.4 | 2.6 | 4.94 | 0.94 | 5.1
CNC(=O)c1cc(Oc2ccc(NC(=O)Nc3ccc(Cl)c(C(F)(F)F)c3)c(F)c2)ccn1 [Regorafenib (BAY 73-4506)] | 17.6% and 21.9% | 14.9 | 29.2 | 28 | 16.6 | 13.1 | 23.1 | 22.8
Cc1cc(C(O)=C2C(=O)C(=O)N(CCCN3CCOCC3)C2c2ccncc2)ccc1OCc1ccccc1 (centres undefined) | 96.1% and 98.6% | 102 | 93.9 | 92.6 | 107 | 96.5 | 103 | 94.2
OC[C@H]1OC(O)[C@H](O)[C@@H](O)[C@H]1O (stereo partly drawn) [D-Galactose] | 101% and 103% | 98.2 | 103 | 105 | 103 | 103 | 105 | 108
CC(C)(N)C(=O)N[C@H](COCc1ccccc1)C(=O)N1CCC2(CC1)CN(S(C)(=O)=O)c1ccccc12 [Ibutamoren mesylate] | 91.5% and 97.4% | 90 | 81.1 | 92 | 80.1 | 89.5 | 82.3 | 78.9
CCn1cc(C(=O)O)c(=O)c2ccc(C)nc21 [Nalidixic acid (NegGram)] | 96.8% and 104% | 106 | 107 | 101 | 105 | 109 | 104 | 91.1
Cc1cc(C)c(CNC(=O)c2cc(-c3ccc(N4CCN(C)CC4)nc3)cc3c2c(C)cn3C(C)C)c(=O)[nH]1 | 83.8% and 78.9% | 86 | 90.1 | 94.2 | 80.4 | 83.3 | 70.6 | 82.2
CNC(=O)Nc1ccc(-c2nc(N3CC4CCC(C3)O4)c3cnn(C4CCC5(CC4)OCCO5)c3n2)cc1 | 40.7% and 42.8% | 34.4 | 57.6 | 45 | 36 | 28.1 | 29 | 28.7
Nc1nc2ccc(OC(F)(F)F)cc2s1 [Riluzole (Rilutek)] | 94.3% and 96.3% | 88.4 | 94 | 90.6 | 81.8 | 98.6 | 103 | 94.8
CC(C(=O)O)c1cccc(Oc2ccccc2)c1 (centres undefined) [Fenoprofen calcium] | 90.9% and 83.7% | 86.4 | 88.2 | 92.5 | 89.5 | 90.7 | 84.1 | 87.5
O=C(NOCCO)c1ccc2cncn2c1Nc1ccc(I)cc1F | 78.1% and 89.5% | 80.8 | 41.2 | 37 | 43.5 | 27 | 39.1 | 40.2
CN[C@@H](C)C(=O)N[C@H](C(=O)N1CCC[C@H]1C(=O)N[C@H](C(=O)NCCCCCCNC(=O)[C@@H](NC(=O)[C@@H]1CCCN1C(=O)[C@@H](NC(=O)[C@H](C)NC)C1CCCCC1)C(c1ccccc1)c1ccccc1)C(c1ccccc1)c1ccccc1)C1CCCCC1 | 0.93% and 3.98% | 3.06 | 29.5 | 8.11 | 0.7 | 0.53 | 4.1 | 9.14
Cc1cccc(CC(=O)N2CCc3c2ccc(-c2cn(C)c4ncnc(N)c24)c3F)n1 | 75.2% and 84.4% | 80.4 | 74.5 | 72.5 | 80.8 | 93.8 | 69.3 | 73.8
CO[C@H]1/C=C/O[C@@]2(C)Oc3c(C)c(O)c4c(O)c(c(/C=N/N5CCN(C)CC5)c(O)c4c3C2=O)NC(=O)/C(C)=C\C=C\[C@H](C)[C@H](O)[C@@H](C)[C@@H](O)[C@@H](C)[C@H](OC(C)=O)[C@@H]1C [Rifampin] | 106% and 97.3% | 93.9 | 99.9 | 116 | 83.1 | 95.7 | 96.4 | 105
O=[N+]([O-])c1ccc(Nc2nc(N3CCOCC3)nc(N3CCOCC3)n2)cc1 | 99% and 99.5% | 95.7 | 95.7 | 95.8 | 112 | 99.8 | 107 | 116

SMILES | cell viability (K562; SRSF2 genotype: SRSF2 P95H/wt) | cell viability (K562; SRSF2 genotype: SRSF2 wt/wt) [%] | cell viability (MARIMO; SRSF2 genotype: SRSF2 P95H/wt) [%] | cell viability (MARIMO; SRSF2 genotype: SRSF2 wt/wt) [%] | cell viability (MOLM14; SRSF2 genotype: SRSF2 P95H/wt) [%] | cell viability (MOLM14; SRSF2 genotype: SRSF2 wt/wt) [%] | cell viability (OCI-AML2; SRSF2 genotype: P95H/wt) [%] | cell viability (OCI-AML2; SRSF2 genotype: wt/wt) [%]
O=C(O)CCCC[C@@H]1SC[C@@H]2NC(=O)N[C@@H]21 [Biotin (Vitamin B7)] | 101% and 100% | 96.3 | 104 | 103 | 102 | 108 | 102 | 99.2
O=C1C(N(CO)C(=O)NCO)N(CO)C(=O)N1CO (centres undefined) [Diazolidinyl urea] | 96.3% and 98.6% | 106 | 98.9 | 98.3 | 93.8 | 104 | 111 | 129
O=C(O)Cc1ccc2c(c1)C(=O)c1ccccc1CO2 [Isoxepac] | 104% | 105 | 106 | 105 | 100 | 105 | 105 | 105
COCCCC/C(=N\OCCN)c1ccc(C(F)(F)F)cc1 [Fluvoxamine maleate] | 94.3% and 95.6% | 98.9 | 80.8 | 91.5 | 87.8 | 98 | 93.9 | 88.2
Cc1cc(C#N)cc(C)c1Oc1nc(Nc2ccc(C#N)cc2)nc(N)c1Br [Etravirine (TMC125)] | 101% and 96.6% | 94.6 | 97 | 108 | 107 | 102 | 99.5 | 117
C=C1[C@H](CO)[C@@H](O)C[C@@H]1n1cnc2c(=O)[nH]c(N)nc21 [Entecavir] | 109% and 104% | 103 | 94.8 | 101 | 101 | 106 | 79.5 | 93.7
COc1ccc(/C=C/c2cc(O)cc(O)c2)cc1O [Rhapontigenin] | 95.7% and 103% | 105 | 101 | 97.9 | 119 | 109 | 94.2 | 86.2
Cc1cc(=O)n(-c2ccccc2)n1C [Antipyrine] | 97.8% and 87.7% | 82.7 | 86.2 | 95.4 | 88.1 | 87.4 | 84.8 | 93.4
Nc1nc2c(ncn2COCCO)c(=O)[nH]1 [Acyclovir (Aciclovir)] | 98% and 101% | 95.1 | 99.2 | 98.3 | 103 | 99.1 | 105 | 102
CC(=O)Oc1cc(C(F)(F)F)ccc1C(=O)O [Triflusal] | 101% and 90.6% | 99.7 | 98.9 | 101 | 97.7 | 101 | 92.2 | 102
O=C1NC(=O)C(c2ccccc2)(c2ccccc2)N1 [Phenytoin (Lepitoin)] | 98.1% and 111% | 99.6 | 107 | 103 | 100 | 103 | 105 | 91.6
CCCC(=O)Nc1cccc(NC(=O)c2ccccc2Br)c1 | 92.9% | 95.5 | 97.8 | 96.5 | 102 | 100 | 95.7 | 95
COc1ccc(CCC(=O)Nc2nc3ccc(Cl)cc3s2)cc1OC | 95.4% and 97% | 92 | 97.3 | 96.3 | 94.6 | 97.8 | 91.4 | 87.5
COc1ccc(Cl)cc1C(=O)NCCc1ccc(S(=O)(=O)NC(=O)NC2CCCCC2)cc1 [Glyburide (Glibenclamide)] | 107% and 98.6% | 110 | 106 | 120 | 108 | 103 | 98.8 | 104
CCCCCCCCCCCCCCCCCCCC(=O)O [Arachidic acid] | 95.7% and 93.1% | 98.9 | 96 | 96.3 | 96.1 | 103 | 103 | 109
COCCOc1ccc2c(c1)ncn2-c1ccc2cccc(N3CCC(N)CC3)c2n1 | 72.2% and 70.2% | 63.5 | 2.19 | 1.07 | 0.96 | -0.03 | 0.57 | 3.99
CN(C)[C@@H](CCOc1cccc2ccccc12)c1ccccc1 [Dapoxetine hydrochloride (Priligy)] | 65.8% and 82.9% | 73 | 52.7 | 59 | 53.9 | 58.8 | 58.9 | 63.1
C[C@@H]1CCCC2=CC(=O)[C@@H]3[C@@H](C3(C)C)[C@]21C [Aristolone] | 107% and 96.8% | 101 | 95.8 | 103 | 112 | 99 | 98.3 | 109
COc1ccccc1OCC(O)CO (centres undefined) [Guaifenesin (Guaiphenesin)] | 106% and 104% | 107 | 103 | 108 | 107 | 109 | 105 | 118
O=c1c(O)c(-c2ccc(O)c(O)c2)oc2cc(O)cc(O)c12 [Quercetin dihydrate (Sophoretin)] | 107% and 99.5% | 92.6 | 98.4 | 98 | 100 | 99.6 | 97.4 | 96.5
O=C(NCCO[N+](=O)[O-])c1cccnc1 [Nicorandil (Ikorel)] | 101% and 99.9% | 108 | 108 | 108 | 93.4 | 99.1 | 82.1 | 94
